24 compounds from PubChem BioAssay (NCATS) can be followed below.

Inconclusive results are not listed. Calls of active or inactive are those of the source. Calls follow the shape of the dose curve; as a rule, active = well fitted inhibition curve with a large enough effect; inconclusive = small, poorly fitted or top-dose-only effect; inactive = flat fitted curve, though single readings scatter.

What all share (assay): qHTS profiling for inhibitors of Plasmodium falciparum proliferation (AID 504749); also: nearly all actives have a fitted effect of over 60% in size
Holding throughout (conditions): P. falciparum in erythrocytes, SYBR Green DNA, 72 h; series mostly up to 28.7 µM
A general note: In qHTS, concentration-response curves come from the screen itself.

One experiment concerns JCK. The gist of the method:
(§1)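 Each compound contacts P. falciparum-infected red blood cells for 72 h at 37 C; lysis buffer (Tris, EDTA, saponin, Triton X, SYBR Green I) is added and fluorescence measured next morning; values normalized to controls.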

The test system of the next experiment is N140. The gist of the method:
as §1

The test system of the next experiment is P93_24. The essentials: as §1
The subject of another experiment is P94_40. The gist of the method:
as §1

The next experiment deals with PAD. The essentials:
as §1

Another experiment has as its system PC15. The gist of the method: as §1
The test system of a further experiment is PC26. The essentials:
as §1

The test system of another experiment is PC49. The essentials:
as §1

The next experiment deals with SC27B. The gist of the method:
as §1

Another experiment deals with TAB109. The essentials:
as §1
Potency is read from the fitted curve at half-maximal effect.

On to `Cc1cc2c(cc1S(N)(=O)=O)S(=O)(=O)CCC2`, for which the Potency result in the experiment on JCK, in the experiment with N140, in the experiment on P93_24, with P94_40, with PAD and with PC15 was “inactive” throughout. For the same compound, the Potency entry in the experiment with PC26, with PC49, in the experiment with SC27B and in the experiment on TAB109 was “inactive” each time.

`CC(=O)CCC(=O)O`: the Potency entry in the experiment on JCK, in the experiment with N140, with P93_24, in the experiment with P94_40, in the experiment on PAD and in the experiment on PC15 was “inactive” throughout. Also, the Potency result with PC26, with PC49, in the experiment with SC27B and with TAB109 was “inactive” throughout.

For the compound `COc1ccc2c(c1)C(=O)N(CCc1ccc(S(=O)(=O)NC(=O)NC3CCCCC3)cc1)C(=O)C2(C)C`, the Potency entry with JCK, with N140, in the experiment on P93_24, in the experiment on P94_40, in the experiment with PAD and with PC15 was “inactive” each time. The Potency entry in the experiment on PC26, in the experiment with PC49, in the experiment with SC27B and with TAB109 was “inactive” each time.

Regarding `O=C(O)CC(O)C(=O)O` (stereo not given), the Potency entry with JCK, in the experiment on N140, in the experiment with P93_24, in the experiment on P94_40, with PAD and in the experiment with PC15 was “inactive” each time. In addition, the Potency result in the experiment on PC26, with PC49, with SC27B and in the experiment on TAB109 was “inactive” in each case.

With `NC(=O)NC(=O)Cc1ccccc1`, the Potency result with JCK, in the experiment with N140, in the experiment on P93_24, in the experiment on P94_40, with PAD and in the experiment on PC15 was “inactive” in each case. In addition, the Potency result in the experiment with PC26, in the experiment on PC49, in the experiment on SC27B and in the experiment on TAB109 was “inactive” throughout.

In the case of `O=C(O)c1ccccn1`, the Potency entry in the experiment on JCK, with N140, in the experiment on P93_24, in the experiment on P94_40, in the experiment with PAD and in the experiment on PC15 was “inactive” each time. Further, the Potency result with PC26, in the experiment with PC49, in the experiment with SC27B and in the experiment on TAB109 was “inactive” in each case.

For the compound `NC(CSCC(=O)O)C(=O)O` (stereo not given), the Potency result in the experiment with JCK, with N140, with P93_24, in the experiment on P94_40, in the experiment on PAD and in the experiment on PC15 was “inactive” each time. The Potency result in the experiment with PC26, with PC49, in the experiment with SC27B and in the experiment with TAB109 was “inactive” throughout.

With `CCOC(=O)[C@H](CCc1ccccc1)N[C@@H](C)C(=O)N1C(=O)N(C)C[C@H]1C(=O)O`, the Potency entry in the experiment on JCK, with N140, in the experiment with P93_24, in the experiment with P94_40, with PAD and in the experiment with PC15 was “inactive” each time. The Potency entry in the experiment on PC26, in the experiment with PC49, in the experiment with SC27B and in the experiment with TAB109 was “inactive” in each case.

As for `O=C(O)[C@@H]1CSCN1`, the Potency result in the experiment on JCK, in the experiment on N140, in the experiment on P93_24, in the experiment on P94_40, in the experiment with PAD and with PC15 was “inactive” in each case. Moreover, the Potency entry in the experiment on PC26, in the experiment with PC49, in the experiment on SC27B and in the experiment on TAB109 was “inactive” throughout.

`CC[C@@]1(c2ccccc2)NC(=O)N(C)C1=O`: the Potency result in the experiment on JCK, with N140, in the experiment on P93_24, with P94_40, in the experiment with PAD and in the experiment on PC15 was “inactive” each time. The Potency entry in the experiment with PC26, in the experiment with PC49, in the experiment on SC27B and with TAB109 was “inactive” throughout.

Take `Cc1cc(N)c2ccccc2[n+]1CCCCCCCCCC[n+]1c(C)cc(N)c2ccccc21`: the Potency with JCK was 1120 nM (active); in the experiment with N140 it was 251 nM (active); in the experiment on P93_24, 70.8 nM (active); in the experiment with P94_40, 7080 nM (active); in the experiment with PAD it was 2240 nM (active); with PC15 it was 282 nM (active). Besides, the Potency is 510 nM (active) in the experiment on PC26, 126 nM (active) in the experiment with PC49, 0.0316 nM (active) with SC27B and 4470 nM (active) in the experiment with TAB109.

Regarding `NCCNCCNCCNCCN`, the Potency entry in the experiment with JCK, with N140, with P93_24, in the experiment with P94_40, in the experiment on PAD and in the experiment on PC15 was “inactive” in each case. Further, the Potency result in the experiment with PC26, with PC49, with SC27B and with TAB109 was “inactive” throughout.

For `CCN(CC)CCSC(=O)C(c1ccccc1)c1ccccc1`, the Potency entry in the experiment with JCK, in the experiment on N140, in the experiment with P93_24, with P94_40, in the experiment on PAD and in the experiment on PC15 was “inactive” throughout. The Potency result in the experiment on PC26, in the experiment on PC49, with SC27B and in the experiment on TAB109 was “inactive” each time.

Turning to `CCCCCCCCCCCCOS(=O)(=O)O`, the Potency entry in the experiment on JCK, in the experiment with N140, with P93_24, in the experiment on P94_40, in the experiment on PAD and in the experiment on PC15 was “inactive” throughout. In addition, the Potency entry with PC26, in the experiment with PC49, with SC27B and in the experiment with TAB109 was “inactive” in each case.

With `O=c1cc(CO)occ1O`, the Potency entry with JCK, in the experiment with N140, with P93_24, in the experiment with P94_40, in the experiment on PAD and in the experiment on PC15 was “inactive” in each case. Besides, the Potency result in the experiment with PC26, with PC49, with SC27B and in the experiment on TAB109 was “inactive” in each case.

Take `CCn1cc(C(=O)O)c(=O)c2cnc(N3CCNCC3)nc21`: the Potency result in the experiment with JCK, in the experiment with N140, in the experiment with P93_24, in the experiment with P94_40, with PAD and in the experiment with PC15 was “inactive” each time. Also, the Potency entry in the experiment with PC26, with PC49, in the experiment on SC27B and in the experiment on TAB109 was “inactive” throughout.

On to `O=c1cc[nH]c(=O)[nH]1`, for which the Potency entry in the experiment with JCK, with N140, in the experiment on P93_24, in the experiment with P94_40, in the experiment on PAD and in the experiment with PC15 was “inactive” throughout. The Potency result in the experiment with PC26, in the experiment on PC49, with SC27B and with TAB109 was “inactive” each time.

Regarding `Cc1cc(O)cc2c1O[C@](C)(CCC[C@H](C)CCC[C@H](C)CCCC(C)C)CC2`, the Potency result in the experiment on JCK, in the experiment on N140, in the experiment with P93_24, in the experiment with P94_40, in the experiment with PAD and in the experiment with PC15 was “inactive” each time. Further, the Potency entry in the experiment on PC26, in the experiment on PC49, in the experiment on SC27B and with TAB109 was “inactive” each time.

`COc1ccc(S(=O)(=O)Nc2nnc(CC(C)C)s2)cc1`: the Potency entry in the experiment on JCK, with N140, in the experiment with P93_24, in the experiment on P94_40, in the experiment with PAD and with PC15 was “inactive” in each case. Further, the Potency entry with PC26, with PC49, with SC27B and with TAB109 was “inactive” in each case.

As for `CC1(C)[C@@H]2CC[C@@]1(C)C(=O)C2`, the Potency entry in the experiment with JCK, with N140, in the experiment with P93_24, in the experiment with P94_40, in the experiment with PAD and in the experiment on PC15 was “inactive” in each case. Further, the Potency result with PC26, in the experiment with PC49, in the experiment on SC27B and in the experiment with TAB109 was “inactive” in each case.

For `C#CCN(C)Cc1ccccc1`, the Potency entry in the experiment with JCK, with N140, in the experiment with P93_24, with P94_40, with PAD and in the experiment with PC15 was “inactive” in each case. For the same compound, the Potency result in the experiment with PC26, with PC49, in the experiment on SC27B and in the experiment with TAB109 was “inactive” in each case.

Turning to `NS(=O)(=O)c1cc2c(cc1Cl)NC(CSCc1ccccc1)=NS2(=O)=O`, the Potency result in the experiment on JCK, in the experiment on N140, in the experiment with P93_24, with P94_40, in the experiment on PAD and in the experiment on PC15 was “inactive” in each case. Further, the Potency entry in the experiment on PC26, with PC49, in the experiment with SC27B and in the experiment with TAB109 was “inactive” throughout.

As to `O=C(Oc1ccccc1C(=O)O)c1ccccc1O`, the Potency entry with JCK, in the experiment on N140, in the experiment with P93_24, in the experiment on P94_40, with PAD and in the experiment with PC15 was “inactive” throughout. Further, the Potency result in the experiment with PC26, in the experiment with PC49, in the experiment on SC27B and in the experiment on TAB109 was “inactive” each time.

Turning to `CCCCN(CCCC)CCCOC(=O)c1ccc(N)cc1`, the Potency entry in the experiment with JCK, with N140, with P93_24, in the experiment on P94_40, in the experiment with PAD and in the experiment on PC15 was “inactive” each time. Further, the Potency result in the experiment with PC26, in the experiment on PC49, in the experiment on SC27B and in the experiment on TAB109 was “inactive” in each case.
